Drawing on PubChem BioAssay (EPA / NIEHS), this text covers outcome and AC50 for 10 compounds.

The source made the active and inactive calls. How the source made its calls: active means hit-call score of the fitted dose curve at least 0.9, where 1 is the maximum; inactive means score below 0.9.

As usually defined, the AC50 is the midpoint of the concentration-response curve, whichever way the signal moves.

The nature of the first test: CEETOX_H295R_OHPROG: CeeTox H295R High-throughput Steroidogenesis Assay for OH-Progesterone (OHPROG) (AID 2283435).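 On AC50: human adrenal H295R cells primed 48 h with 10 µM forskolin; 17alpha-hydroxyprogesterone secreted into medium measured by HPLC-MS/MS.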 Conditions: actives raise or lower the signal. In a few lines: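 Secreted 17alpha-hydroxyprogesterone is read by tandem MS from media of forskolin-primed H295R cells dosed with chemical for 48 h. Activity is fitted in both directions against DMSO baseline; cytotoxic concentrations are re-tested diluted.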
As to `Cc1cccc(C)n1`, the result was inactive.
Consider `N#Cc1ccccc1O`, for which the AC50 was 30.1 µM (active).
`CCCCCCCCCc1ccc(OCCO)cc1`: the call was inactive.
The same measure, in the same setting: in the case of `O=C1C=CC(=O)N1c1ccccc1` it was “inactive”.
As to `CCCCCCCCCCCCC[N+](C)(C)Cc1ccccc1`, the AC50 was 0.509 µM (active).
Take `CC1CCCCC1`: the result was inactive.
For the compound `O=C1c2ccccc2C(=O)c2c(Cl)cccc21`, the compound was classed as inactive.
`CCCCC(CC)COC(=O)c1ccc(N(C)C)cc1` (stereo not drawn): the AC50 was 6.74 µM (active).
Take `CCOCOCC`: the outcome was inactive.
Take `C[C@]12CC[C@H]3C(=CCc4cc(O)ccc43)[C@@H]1CCC2=O`: the AC50 is 2.87 µM (active).

The next test is described as follows: CEETOX_H295R_ANDR: CeeTox H295R High-throughput Steroidogenesis Assay for Androstenedione (ANDR) (AID 2283436).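 Further: human H295R adrenal cells exposed for 48 h with androstenedione measured in medium.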 Particulars: actives raise or lower the signal. In a few lines: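 Read-out is androstenedione secreted into medium, measured by tandem mass spectrometry after liquid-liquid extraction. Cells were H295R, dosed for 48 h per modified OECD 456; activity fitted in both directions relative to DMSO.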
On to `Cc1cccc(C)n1`, for which the outcome was inactive.
With `CCCCCCCCCc1ccc(OCCO)cc1`, the call was inactive.
As for `O=C1C=CC(=O)N1c1ccccc1`, the compound was called inactive.
`CCCCCCCCCCCCC[N+](C)(C)Cc1ccccc1`: the AC50 was 0.307 µM (active).
For the compound `CC1CCCCC1`, the call was inactive.
The same measure, in the same setting: next, `O=C1c2ccccc2C(=O)c2c(Cl)cccc21`: “inactive”; `CCOCOCC`: “inactive”.
As for `C[C@]12CC[C@H]3C(=CCc4cc(O)ccc43)[C@@H]1CCC2=O`, the AC50 is 8.03 µM (active).
